# Screening results: PubChem BioAssay, several laboratories
# MCL1-BIM inh: disrupts human MCL1 binding to BIM-BH3 peptide. Q07820. GST-MCL1 / FITC-Bim-BH3 fluorescence polarization. inhibition, % at 10.9 µM. 0.68% of 320,000 active. AID 2057;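 active = inhibition above the mean inhibition of all tested compounds plus 3 SD, set per campaign, cut at about 40% in these data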;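 note: higher means more loss of mP so more displacement of Bim peptide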
# Mcl1-Noxa inh: Mcl-1/Noxa interaction inhibition. TR-FRET Mcl-1/Noxa peptide binding, 2 h. AID 1022. 1.5% of 220,000 active. inhibition, % at 21.7 µM;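 active = compounds that cut the protein-peptide binding signal by more than 50% relative to plate controls in a single-dose test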;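 note: His-tagged Mcl-1 with rhodamine Noxa BH3 peptide and terbium anti-His antibody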
# Mcl-1 Bim block: inhibitors of Bim-Mcl-1 interaction, human; inhibition, % at 10 µM; Q07820; Bead-based flow cytometry, Bim peptide-Mcl-1 binding; 0.1% of 190,000 active; in the data active = inhibition above about 40%
# BCLXL inh: inhibitors of human Bcl-xL | Q07817 | GST-Bcl-xL / FITC-Bim BH3 peptide fluorescence polarization | inhibition, % at 10.9 µM | 0.7% of 320,000 active;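 active = inhibition above the mean of all tested compounds plus 3 SD, cutoff set per campaign, cut at about 30% in these data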;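 note: inhibitors lower millipolarization by displacing the labeled peptide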
# Target sequence (Q07817 whole entry, looked up): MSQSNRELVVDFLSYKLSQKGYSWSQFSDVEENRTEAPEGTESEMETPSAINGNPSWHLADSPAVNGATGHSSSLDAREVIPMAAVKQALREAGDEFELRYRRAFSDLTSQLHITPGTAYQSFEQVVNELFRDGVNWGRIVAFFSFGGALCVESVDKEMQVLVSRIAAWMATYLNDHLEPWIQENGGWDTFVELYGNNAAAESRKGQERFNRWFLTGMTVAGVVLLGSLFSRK
# GLD-1 TGE inh: GLD-1-TGE RNA interaction inhibition (C. elegans). inhibition, % at 5.96 µM. AID 2280. 0.44% of 320,000 active. Q17339. purified GLD-1 + fluorescein TGE RNA, fluorescence polarization;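 active = percent inhibition above a per-plate cutoff, the plate mean of test compounds plus 3 SD, cut at about 30% in these data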
# Mcl1-Bid inh: disrupts binding of human Mcl-1 to Bid peptide. Q07820. TR-FRET Mcl-1/Bid-Dy647 peptide binding, 1536-well. inhibition, % at 21.7 µM. 0.97% of 220,000 active. AID 1021;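 active = compounds that cut the binding signal by more than half at the single screening dose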;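 note: His-tagged Mcl-1 with europium anti-His antibody binding Bid BH3 peptide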
# Hits are given with their value; – = inactive; · = no result shown. A selection: hits, their analogues and other compounds. The true share with any hit is near 2.3%.
SMILES,MCL1-BIM inh,Mcl1-Noxa inh,Mcl-1 Bim block,BCLXL inh,GLD-1 TGE inh,Mcl1-Bid inh
CCN1CCCC1CNc1ccc(S(C)(=O)=O)cc1[N+](=O)[O-] (configuration not stated),–,·,·,–,–,·
COc1cc2[nH]c(=S)n(N(C(C)=O)C(C)=O)c(=O)c2cc1OC,–,–,–,–,–,97
CCOc1ccccc1Nc1nnc(Cc2ccccc2Cl)c(=O)[nH]1,–,–,–,–,–,52.5
CC(=O)NC(=O)Nc1sc(=S)n(C)c1C,–,–,41,–,–,–
COc1ccc2c(c1)Sc1ccccc1N2CCN(C)C,–,–,–,–,–,–
CCN(CC)CCOC(=O)c1cc(Cl)c(N)cc1OC,–,·,·,–,–,·
CCOC(=O)Cc1csc(NC(=O)C(C)c2ccc([N+](=O)[O-])cc2)n1 (configuration not stated),–,–,–,–,–,–
Cc1cccc(-n2c(C)cc(/C=C3/C(=N)N4C(c5ccccc5)=CSC4=NC3=O)c2C)c1,–,–,–,–,–,–
Cc1cccc(-n2c(O)c(C=Nc3ccccc3-c3n[nH]c(=S)[nH]c3=O)c3ccccc3c2=O)n1,–,–,·,–,–,–
CCCCNC(=O)CSc1ccc(S(=O)(=O)N2CCOCC2)cn1,–,·,·,–,–,·
Cc1ccccc1N(C)S(=O)(=O)c1ccc2[nH]cc(C(=O)NCC3CCCO3)c(=O)c2c1 (configuration not stated),–,–,–,–,–,65.7
CCOC(=O)c1ccc(S(=O)(=O)N2CCNCC2)cc1,–,–,–,–,–,54
O=C(c1cc(-c2ccccn2)nc2ccc(Cl)cc12)N1CCN(CCc2ccccc2)CC1,–,–,–,–,–,–
COc1ccc(NCc2ccc([N+](=O)[O-])s2)cc1,–,–,–,–,–,–
Cc1nn(-c2ccccc2C(=O)O)c(=O)c2ccccc12,–,·,–,–,–,88
O=C(/C=C/c1ccco1)Nc1cccc(S(=O)(=O)N2CCOCC2)c1,–,–,–,–,–,–
CCc1ccc(NS(=O)(=O)c2ccc3[nH]cc(C(=O)NCC4CCCO4)c(=O)c3c2)cc1 (configuration not stated),–,–,–,–,–,54.3
CC(=O)Nc1ccc(S(=O)(=O)N2CCN(C(=O)C3COc4ccccc4O3)CC2)cc1 (configuration not stated),–,·,·,–,–,·
COc1ccc2nc(SCC(C)=O)c(C#N)cc2c1,–,–,–,32.4,–,–
Cc1ccc(C)c(N(CC(=O)NC2CCCC2)C(=O)c2cc3cc4cc(C)ccc4nc3s2)c1,–,–,–,–,–,–
COc1ccc2oc(-c3ccc(C)c(NC(=O)CSc4ccc(Cl)cc4)c3)nc2c1,–,–,–,–,–,54
CCOC(=O)Cc1csc(NC(=O)CSc2nnnn2-c2ccc(C)c(C)c2)n1,–,–,–,–,–,80.5
COc1cc(/C=N/Nc2ccc(F)cc2F)cc(OC)c1O,–,62,–,–,–,–
CCc1nnc(NC(=O)c2cc(S(=O)(=O)N(C)c3ccc(OC)cc3)ccc2Cl)s1,–,·,·,–,–,·
Cc1cc(C)cc(-n2c(C)cc(/C=N\NC(=O)COc3cccc4cccnc34)c2C)c1,–,–,–,–,–,–
SMILES,MCL1-BIM inh,Mcl1-Noxa inh,Mcl-1 Bim block,BCLXL inh,GLD-1 TGE inh,Mcl1-Bid inh
CSc1nnc(-c2ccccc2)c(-c2ccccc2)n1,–,–,·,–,–,–
CC(=O)c1ccc(NC(=O)C(C)N2CCN(C/C=C/c3ccccc3)CC2)cc1 (configuration not stated),–,–,·,–,–,–
Cc1ccc(CNC(=O)/C=C/c2ccc(Br)o2)cc1,–,–,–,–,–,–
O=C(Cc1ccsc1)NCC(=O)Nc1ccc(F)c(F)c1,–,·,·,–,–,·
Cc1ccc(N2C(=O)C3C4C=CC(CC4)C3C2=O)cc1[N+](=O)[O-] (configuration not stated),–,·,·,–,–,·
COc1ccc2c(c1)c1c(n2C)[C@@H]2CC=C(CO)[C@@H](C1)N2C,·,·,·,·,–,·
Cn1c(=O)n(C)c2cc(S(=O)(=O)Nc3cc(Cl)ccc3O)ccc21,–,–,–,–,–,–
